Several values for one entry are separate records, joined by “and”; a condition that tells them apart may be missing. Equal values may be shown once. Inconclusive results are not listed. Activity calls are given as the source filed them. Unless noted, calls come from the whole dose curve; as a rule, active = well fitted curve in the direction sought with a large enough effect in the repeat runs; inconclusive = weak or mixed curves; inactive = no such curve, though single readings can be large; an effect the other way counts as inactive or inconclusive.
Tests used:
[1] = A CellTox Green Cytotoxicity Assay to monitor cytotoxicity in HepG2 cells - 32 hour (AID 1224883); details: CellTox Green fluorescence; series mostly up to 76.8 µM; note: nearly all actives have a fitted effect of over 50% in size; note: potency is the fitted concentration of half-maximal effect
Procedure, shortened: (§1)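 Cells and non-lytic dye reagent are dispensed together (600 HepG2 cells/well) and incubated 5 h before DMSO compound transfer. Kinetic fluorescence is then recorded in the same wells during 40 h at 37 C.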

[2] = A CellTox Green Cytotoxicity Assay to monitor cytotoxicity in HEK293 cells - 8 hour (AID 1224884); details: CellTox Green fluorescence; series mostly up to 76.8 µM; note: nearly all actives have a fitted effect of over 35% in size
Procedure, shortened: (§2)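 Cells (HEK293, 600/well) and dye reagent are dispensed together. After 5 h at 37 C, 23 nL compound is pinned in. Plates stay at 37 C for 40 h with fluorescence read at 0h, 8h, 16h, 24h, 32h and 40h.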

[3] = qHTS RealTime-Glo MT Cell Viability Assay in HepG2 cells - 16 hour (AID 1224885); details: RealTime-Glo luminescence; series mostly up to 76.8 µM; note: nearly all actives have a fitted effect of over 50% in size
Procedure, shortened: (§3)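 Luminescence read-out: viable HepG2 cells reduce a prosubstrate to a NanoLuc substrate, giving a signal proportional to live cell number. Reads taken at 0, 8, 16, 24, 32 and 40 h of compound exposure at 37 C.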

[4] = qHTS RealTime-Glo MT Cell Viability Assay in HEK293 cells - 24 hour (AID 1224886); details: RealTime-Glo luminescence; series mostly up to 76.8 µM; note: top concentration of the series differs between compounds; nearly all actives have a fitted effect of over 50% in size
Procedure, shortened: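 Nonlytic real-time viability readout: viable cells convert prosubstrate to NanoLuc substrate, giving luminescence proportional to live cell number. HEK293, 600 cells/well, compound added after 5 h, continuous culture at 37 C.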

[5] = qHTS RealTime-Glo MT Cell Viability Assay in HEK293 cells - 8 hour (AID 1224887); details: RealTime-Glo luminescence; series mostly up to 76.8 µM; note: top concentration of the series differs between compounds; nearly all actives have a fitted effect of over 50% in size
Procedure, shortened: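 Real-time viability in HEK293: signal arises when living cells convert a prosubstrate for NanoLuc in the medium, so luminescence tracks viable cell number. Compound (23 nL, DMSO) added 5 h post-seeding; kinetic reads at 0–40 h, 37 C.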

[6] = A CellTox Green Cytotoxicity Assay to monitor cytotoxicity in HEK293 cells - 16 hour (AID 1224888); details: CellTox Green fluorescence; series mostly up to 76.8 µM; note: nearly all actives have a fitted effect of over 35% in size
Procedure, shortened: as §2

[7] = qHTS RealTime-Glo MT Cell Viability Assay in HepG2 cells - 0 hour (AID 1224889); details: RealTime-Glo luminescence; series mostly up to 76.8 µM; note: nearly all actives have a fitted effect of over 50% in size
Procedure, shortened: as §3

[8] = A CellTox Green Cytotoxicity Assay to monitor cytotoxicity in HepG2 cells - 8 hour (AID 1224890); details: CellTox Green fluorescence; series mostly up to 76.8 µM; note: nearly all actives have a fitted effect of over 45% in size
Procedure, shortened: as §1

[9] = qHTS assay to identify small molecule antagonists of the estrogen receptor alpha (ER-alpha) signaling pathway using the BG1 cell line in the presence of 0.1 nM 17-beta-estradiol - cell viability counter screen (AID 1259241); details: VM7Luc4E2 (BG1) viability, CellTiter-Fluor protease, 22 h, 0.1 nM estradiol agonist added; series mostly up to 92.4 µM; note: nearly all actives have a fitted effect of over 40% in size
Procedure, shortened: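 The cell line endogenously expresses full-length ER-alpha and carries four EREs driving luciferase. Cells are cultured 5 days hormone-free, treated 22 hr with compounds and 0.1 nM estradiol, then viability is read by fluorescence.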

[10] = qHTS assay to identify small molecule antagonists of the androgen receptor (AR) signaling pathway using the MDA cell line in the presence of 0.5 nM R1881 - cell viability counter screen (AID 1259242); details: MDA-kb2 viability, CellTiter-Fluor protease fluorescence, 16 h; series mostly up to 92.4 µM; note: nearly all actives have a fitted effect of over 45% in size
Procedure, shortened: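 Steps: plate MDA-kb2 cells, rest 5 hr at 37C without CO2; pin in compounds in DMSO; add R1881 to 0.5 nM final; incubate 16 hr; add CellTiter-Fluor, 30 min; read fluorescence.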

[11] = target: Androgen receptor (Homo sapiens) (UniProt P10275); assay: qHTS assay to identify small molecule antagonists of the androgen receptor (AR) signaling pathway using the MDA cell line in the presence of 0.5 nM R1881 (AID 1259243); details: MDA-kb2 MMTV-luciferase, R1881 0.5 nM, 16 h; series mostly up to 92.4 µM; note: nearly all actives have a fitted effect of over 50% in size
Procedure, shortened: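 Stably transfected MDA-kb2 cells express luciferase from an MMTV promoter bearing both AR and GR response elements. Compounds plus 0.5 nM R1881 (final) were incubated 16 hr at 37C without CO2, then luminescence measured.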

[12] = qHTS assay to identify small molecule HDAC inhibitors (AID 1259364); details: HCT-116 HDAC-Glo I/II luminescence, 2 h; series mostly up to 92.4 µM;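 note: wild-type HCT-116 cells with endogenous class I/II HDAC activity; top concentration of the series differs between compounds; nearly all actives have a fitted effect of over 45% in size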
Procedure, shortened: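 Cells (HCT-116, wild type) are seeded at 1,500 per well, incubated overnight, treated with compound in DMSO for 2 hr, then developed with HDAC-Glo I/II reagent for 30 min at room temperature.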

[13] = qHTS assay to identify small molecule HDAC inhibitors - cell viability counter screen (AID 1259365); details: HCT-116 viability, CellTiter-Glo ATP luminescence, 2 h; series mostly up to 92.4 µM; note: nearly all actives have a fitted effect of over 50% in size
Procedure, shortened: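 Viability readout: CellTiter-Glo luminescence. Wild-type HCT-116 cells, 2hr compound treatment following overnight attachment at 37 C.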

[14] = qHTS assay to identify small molecule agonists of the sonic hedgehog signaling (Shh) pathway - cell viability counter screen (AID 1259366); details: NIH/3T3 Gli1-Luc viability, CellTiter-Fluor, 24 h; series mostly up to 92.4 µM; note: nearly all actives have a fitted effect of over 50% in size
Procedure, shortened: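 Viability measured fluorometrically (CellTiter-Fluor, 1hr, 37C) in 3T3 Gli1-Luc reporter cells after 23hr compound exposure within a 24hr incubation at 37C/5% CO2.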

[15] = qHTS assay to identify small molecule antagonists of the sonic hedgehog signaling (Shh) pathway - cell viability counter screen (AID 1259367); details: NIH/3T3 Gli1-Luc viability, CellTiter-Fluor, 24 h; series mostly up to 92.4 µM; note: nearly all actives have a fitted effect of over 55% in size
Procedure, shortened: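 Conditioned medium drove Shh signaling in 3T3 Gli1-Luc cells exposed to compounds at 37C and 5% CO2. Viability was determined from CellTiter-Fluor fluorescence, with reagent incubated 1 hr after 23 hr of treatment.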

[16] = qHTS assay to identify small molecule agonists of the sonic hedgehog signaling (Shh) pathway (AID 1259368; calls by dose curve;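 note: NIH/3T3-derived 3T3Gli1-Luc cells carrying a stable Gli1-driven firefly luciferase reporter; nearly all actives have a fitted effect of over 15% in size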); details: NIH/3T3 Gli1-Luc reporter, luciferase, 24 h; series mostly up to 92.4 µM
Procedure, shortened: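 Cells of a mouse NIH/3T3 clone stably expressing luciferase under the Gli1 transcriptional response element are exposed to test chemicals for 24 hr at 37 C. Pathway activation is detected as a rise in luminescence.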

[17] = qHTS assay to identify small molecule antagonists of the sonic hedgehog signaling (Shh) pathway (AID 1259369; calls by dose curve; note: nearly all actives have a fitted effect of over 45% in size; note: potency is the fitted concentration of half-maximal effect); details: NIH/3T3 Gli1-Luc reporter, Shh antagonist, luminescence 24 h; series mostly up to 92.4 µM
Procedure, shortened: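 Cells are plated and held 4hr at 37 C, compounds (DMSO) are pinned in, conditioned medium is added to stimulate the pathway, and after 24hr luciferase reagent is added for 30min before luminescence is read.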

[18] = target: Estrogen receptor (Homo sapiens) (UniProt P03372); assay: qHTS assay to identify small molecule antagonists of the estrogen receptor alpha (ER-alpha) signaling pathway using the BG1 cell line in the presence of 0.1 nM 17-beta-estradiol (AID 1259244); details: VM7Luc4E2 (BG1) ERE-luciferase, antagonist mode, 0.1 nM E2, 22 h; series mostly up to 92.4 µM; note: nearly all actives have a fitted effect of over 50% in size
Procedure, shortened: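 Antagonist mode: compounds in DMSO are pinned onto VM7Luc4E2 reporter cells, 0.1 nM final 17beta-estradiol is added, and after 22 h at 37C luciferase luminescence is measured with ONE-Glo.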

[19] = qHTS assay to identify small molecule phospholipidosis (PLD) inducers (AID 1259344; active = well fitted curve in the direction sought with a large enough effect; an effect the other way counts as inactive or inconclusive); details: HepG2 phospholipidosis, LipidTOX Red imaging, 24 h; series mostly up to 38.3 µM
Procedure, shortened: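 After 4 h attachment on collagen I, HepG2 cells were dosed with compound alongside LipidTOX Red, kept 24 h at 37 C, fixed, and imaged for lamellar phospholipid pits.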

Measured: Potency

Chain of Androgen receptor (Homo sapiens) (P10275 whole entry, looked up): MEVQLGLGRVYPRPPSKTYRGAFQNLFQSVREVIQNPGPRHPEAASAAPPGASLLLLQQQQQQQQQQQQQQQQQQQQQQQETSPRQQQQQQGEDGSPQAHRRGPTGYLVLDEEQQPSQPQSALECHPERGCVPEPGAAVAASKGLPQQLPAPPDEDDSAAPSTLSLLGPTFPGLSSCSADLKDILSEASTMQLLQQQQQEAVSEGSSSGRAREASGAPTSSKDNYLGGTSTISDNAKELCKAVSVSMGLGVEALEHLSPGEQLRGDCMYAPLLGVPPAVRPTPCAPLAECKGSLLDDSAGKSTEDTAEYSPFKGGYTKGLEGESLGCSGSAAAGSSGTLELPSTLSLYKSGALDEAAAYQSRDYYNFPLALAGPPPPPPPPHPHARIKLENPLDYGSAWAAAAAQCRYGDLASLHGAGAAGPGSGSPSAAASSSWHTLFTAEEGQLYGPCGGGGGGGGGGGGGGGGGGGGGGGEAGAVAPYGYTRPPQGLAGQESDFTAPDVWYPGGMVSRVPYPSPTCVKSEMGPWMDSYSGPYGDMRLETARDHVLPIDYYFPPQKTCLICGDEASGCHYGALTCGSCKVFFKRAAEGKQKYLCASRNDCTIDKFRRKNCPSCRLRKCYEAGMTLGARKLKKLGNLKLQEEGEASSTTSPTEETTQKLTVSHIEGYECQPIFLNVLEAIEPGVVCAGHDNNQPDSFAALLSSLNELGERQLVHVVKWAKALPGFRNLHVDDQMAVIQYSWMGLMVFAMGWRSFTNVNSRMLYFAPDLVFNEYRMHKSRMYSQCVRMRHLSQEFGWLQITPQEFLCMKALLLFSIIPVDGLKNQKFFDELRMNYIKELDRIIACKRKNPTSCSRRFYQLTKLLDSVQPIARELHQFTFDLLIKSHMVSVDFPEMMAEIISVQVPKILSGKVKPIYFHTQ
Chain of Estrogen receptor (Homo sapiens) (P03372 whole entry, looked up): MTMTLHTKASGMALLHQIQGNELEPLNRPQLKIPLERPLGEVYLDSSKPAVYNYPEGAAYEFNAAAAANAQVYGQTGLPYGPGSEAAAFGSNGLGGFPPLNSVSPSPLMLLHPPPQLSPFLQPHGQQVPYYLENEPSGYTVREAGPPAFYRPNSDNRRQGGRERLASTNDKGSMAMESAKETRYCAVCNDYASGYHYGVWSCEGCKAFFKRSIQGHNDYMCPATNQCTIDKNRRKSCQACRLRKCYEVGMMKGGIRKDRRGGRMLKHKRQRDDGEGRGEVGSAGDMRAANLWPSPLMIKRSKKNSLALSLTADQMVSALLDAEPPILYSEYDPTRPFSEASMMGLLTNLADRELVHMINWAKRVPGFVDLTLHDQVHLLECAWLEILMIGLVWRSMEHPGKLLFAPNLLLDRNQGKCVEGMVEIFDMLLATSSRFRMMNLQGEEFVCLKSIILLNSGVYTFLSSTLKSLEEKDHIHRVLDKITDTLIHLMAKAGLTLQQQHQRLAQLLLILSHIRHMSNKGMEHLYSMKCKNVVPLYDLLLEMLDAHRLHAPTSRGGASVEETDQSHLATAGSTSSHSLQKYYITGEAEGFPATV

CCCCC(CC)COC(=O)c1ccc(C(=O)OCC(CC)CCCC)cc1 (stereo unspecified)
not listed: [18] | [19]
inactive: all other assays above

CC(C)=CCC/C(C)=C/C=O
not listed: [11] | [19]
inactive: all other assays above

C=CC(C)(C)C
not listed: [2] | [11] | [19]
inactive: all other assays above

CCn1cc(C(=O)O)c(=O)c2cc3c(cc21)OCO3
not listed: [2] | [11] | [18]
inactive: all other assays above

COc1c2ccoc2cc2oc(=O)ccc12
not listed: [2] | [11] | [13] | [19]
inactive: all other assays above

CC(C)(C)NC[C@H](O)COc1nsnc1N1CCOCC1
not listed: [2] | [11] | [18]
inactive: all other assays above

CC(=O)c1nccs1
not listed: [11] | [19]
inactive: all other assays above

CC/C=C(\C(=O)N[C@@H]1C(=O)N2C(C(=O)OCOC(=O)C(C)(C)C)=C(COC(N)=O)CS[C@H]12)c1csc(N)n1
not listed: [11]
inactive: all other assays above

CCCOC(=O)NCCCN(C)C
not listed: [2] | [11] | [18] | [19]
inactive: all other assays above

CS(=O)(=O)c1ccc(Cl)cc1
not listed: [11] | [13] | [18] | [19]
inactive: all other assays above

CC(O)CNCC(C)O (stereo unspecified)
not listed: [11] | [13] | [19]
inactive: all other assays above

Nc1nc(N)c2nc(-c3ccccc3)c(N)nc2n1
active: [1] 49.5 µM and 49 µM | [17] 24.6 µM and 30.6 µM
not listed: [2] | [14]
inactive: all other assays above

CN=C(NC#N)NCCSCc1nc[nH]c1C
not listed: [2] | [11] | [13]
inactive: all other assays above

N[C@@H](Cc1cc(I)c(Oc2ccc(O)c(I)c2)c(I)c1)C(=O)O
not listed: [11]
inactive: all other assays above

C=C1C[C@]23C[C@@]1(O)CC[C@H]2[C@@]12C=C[C@H](O)[C@@](C)(C(=O)O1)[C@H]2[C@@H]3C(=O)O
not listed: [11] | [13] | [18] | [19]
inactive: all other assays above

CCCCCCCC(=O)O
not listed: [2] | [11] | [13]
inactive: all other assays above

C=C(C)CC(C)(C)C
not listed: [11] | [18] | [19]
inactive: all other assays above

Cc1ccncc1
not listed: [11] | [19]
inactive: all other assays above

Nc1cccc(N)n1
not listed: [11] | [19]
inactive: all other assays above

NC(=O)NC(N)=O
not listed: [2] | [11] | [13] | [19]
inactive: all other assays above

Clc1cccc(Cl)c1NC1=NCCN1
not listed: [11] | [13] | [18]
inactive: all other assays above

Reference: PubChem BioAssay (Tox21)
